Here are results for 16 compounds from PubChem BioAssay.

Active and inactive are the calls of the source.

Test [1] is described as follows: compounds binding Alexa647 anti-His antibody – biochemical, small-molecule microarray, 635 nm fluorescence, artefact control for SMM control protein annotation, primary screen (AID 1128).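 Further: score merges feature fluorescence with signal-to-noise for each printed compound spot.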 The note with it: higher = more signal.
Test [2] relates to Human papillomavirus type 1a E7 protein (residues 1-88). As to the kind of experiment: HPV1a E7 small-molecule binders, primary screen, biochemical, small-molecule microarray, residues 1-88, 635 nm (AID 1129). The following applies: small-molecule microarray binding, fluorescence 635 nm; higher = more signal.
Test [3] concerns the target Focal adhesion kinase 1 (Homo sapiens) (UniProt Q05397). Briefly: PTK2 protein binding on printed compound slides – biochemical, small-molecule microarray, 635/667 nm fluorescence, BSA, DTT, primary screen (AID 1130).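 Further: composite of spot emission at 667 nm and signal to noise over triplicate slides.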 The following applies: 635 nm fluorescence, higher = more signal.
Test [4] concerns Fibrinogen (Alexa647-labelled). Briefly: Alexa647-fibrinogen binding to printed small molecules – biochemical, small-molecule microarray, 635/667 nm fluorescence, artefact control for SMM control-protein annotation, profiling panel (AID 1131).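 Further: z-score merges 667 nm fluorescence with per-spot signal-to-noise over triplicate slides.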 The note with it: fibrinogen-A647 binding fluorescence, higher = more signal.
Test [5] deals with Follistatin (Homo sapiens) (UniProt P19883). Briefly: FST protein binding to printed compounds – biochemical, small-molecule microarray, 635/667 nm fluorescence, primary screen (AID 1132). The following applies: 635 nm fluorescence, higher = more signal.
Sequence of Follistatin (Homo sapiens) (P19883 whole entry, looked up): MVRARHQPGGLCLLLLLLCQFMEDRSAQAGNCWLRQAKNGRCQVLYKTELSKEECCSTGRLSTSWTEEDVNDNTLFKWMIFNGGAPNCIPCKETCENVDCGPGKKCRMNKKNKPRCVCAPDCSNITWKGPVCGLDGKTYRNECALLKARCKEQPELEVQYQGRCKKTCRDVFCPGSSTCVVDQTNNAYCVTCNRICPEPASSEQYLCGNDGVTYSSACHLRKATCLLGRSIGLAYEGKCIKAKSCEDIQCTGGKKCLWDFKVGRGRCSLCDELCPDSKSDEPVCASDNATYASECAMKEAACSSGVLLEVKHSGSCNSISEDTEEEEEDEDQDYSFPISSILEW
For test [6], the target named is Fibroblast growth factor 2 (Homo sapiens) (UniProt P09038). As to the kind of experiment: basic fibroblast growth factor binding to printed compounds – biochemical, small-molecule microarray, 635/667 nm fluorescence, primary screen (AID 1133). The note with it: FGF2, fluorescence 635/667, higher = more signal.
Sequence of Fibroblast growth factor 2 (Homo sapiens) (P09038 whole entry, looked up): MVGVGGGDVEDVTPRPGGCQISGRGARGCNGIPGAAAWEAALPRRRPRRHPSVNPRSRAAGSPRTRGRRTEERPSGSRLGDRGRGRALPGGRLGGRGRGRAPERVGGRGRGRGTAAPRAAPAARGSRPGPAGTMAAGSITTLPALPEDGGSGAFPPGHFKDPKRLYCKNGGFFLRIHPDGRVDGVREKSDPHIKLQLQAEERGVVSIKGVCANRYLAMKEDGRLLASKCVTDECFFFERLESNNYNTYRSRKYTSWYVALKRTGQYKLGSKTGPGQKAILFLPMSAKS
A short description of test [7]: JC-1 mitochondrial potential readout, lung cancer cells – cell-based, A549, JC-1 fluorescence, basal, 24 h, 100 nL, profiling panel (AID 1138).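 Further: A549 lung adenocarcinoma cells under basal conditions with no added stimulus; test concentration not given here.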 The note with it: higher = more signal.
Test [8] concerns Lefty1. As to the kind of experiment: Lefty1 protein binding to printed compounds – biochemical, small-molecule microarray, 635/667 nm fluorescence, primary screen (AID 1139). The following applies: fluorescence 635/667, higher = more signal.
Test [9] relates to wheat germ agglutinin (Triticum aestivum), Alexa647-labelled. Briefly: Alexa647-WGA lectin binding to printed small molecules – biochemical, small-molecule microarray, 635/667 nm fluorescence, artefact control for SMM control-protein annotation, profiling panel (AID 1140).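 Further: score merges 667 nm feature emission with signal to noise over triplicate slides.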 The note with it: WGA-A647 binding, 635 nm fluorescence, higher = more signal.
Test [10] deals with Luciferin 4-monooxygenase (Photinus pyralis) (UniProt P08659). Briefly: inhibition of purified Photinus pyralis luciferase – biochemical, luminescence, purified enzyme, 2006 set, primary screen (AID 1141).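 Further: cell-free assay with purified firefly luciferase at 100 ng per well in PBS; test concentration not given here.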 The note with it: purified firefly luciferase, SteadyGlo luminescence, 30 min; higher = more signal, called active from +8 up or from −8 down.
Sequence of Luciferin 4-monooxygenase (Photinus pyralis) (P08659 whole entry, looked up): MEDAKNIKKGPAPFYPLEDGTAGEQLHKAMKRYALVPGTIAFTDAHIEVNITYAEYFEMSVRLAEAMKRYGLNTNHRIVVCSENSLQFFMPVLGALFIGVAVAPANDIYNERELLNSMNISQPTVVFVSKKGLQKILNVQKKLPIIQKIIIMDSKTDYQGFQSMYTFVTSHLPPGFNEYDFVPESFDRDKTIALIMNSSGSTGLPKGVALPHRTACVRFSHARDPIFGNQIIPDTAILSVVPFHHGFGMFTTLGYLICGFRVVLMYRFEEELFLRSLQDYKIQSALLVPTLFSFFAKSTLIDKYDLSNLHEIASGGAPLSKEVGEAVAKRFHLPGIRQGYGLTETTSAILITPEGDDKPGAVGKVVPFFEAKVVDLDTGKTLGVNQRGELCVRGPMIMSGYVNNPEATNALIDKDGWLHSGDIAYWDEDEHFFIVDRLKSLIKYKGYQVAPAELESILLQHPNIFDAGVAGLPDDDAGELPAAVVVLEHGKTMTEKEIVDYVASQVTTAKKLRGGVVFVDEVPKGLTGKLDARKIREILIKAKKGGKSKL

Sequence of Focal adhesion kinase 1 (Homo sapiens) (Q05397 whole entry, looked up): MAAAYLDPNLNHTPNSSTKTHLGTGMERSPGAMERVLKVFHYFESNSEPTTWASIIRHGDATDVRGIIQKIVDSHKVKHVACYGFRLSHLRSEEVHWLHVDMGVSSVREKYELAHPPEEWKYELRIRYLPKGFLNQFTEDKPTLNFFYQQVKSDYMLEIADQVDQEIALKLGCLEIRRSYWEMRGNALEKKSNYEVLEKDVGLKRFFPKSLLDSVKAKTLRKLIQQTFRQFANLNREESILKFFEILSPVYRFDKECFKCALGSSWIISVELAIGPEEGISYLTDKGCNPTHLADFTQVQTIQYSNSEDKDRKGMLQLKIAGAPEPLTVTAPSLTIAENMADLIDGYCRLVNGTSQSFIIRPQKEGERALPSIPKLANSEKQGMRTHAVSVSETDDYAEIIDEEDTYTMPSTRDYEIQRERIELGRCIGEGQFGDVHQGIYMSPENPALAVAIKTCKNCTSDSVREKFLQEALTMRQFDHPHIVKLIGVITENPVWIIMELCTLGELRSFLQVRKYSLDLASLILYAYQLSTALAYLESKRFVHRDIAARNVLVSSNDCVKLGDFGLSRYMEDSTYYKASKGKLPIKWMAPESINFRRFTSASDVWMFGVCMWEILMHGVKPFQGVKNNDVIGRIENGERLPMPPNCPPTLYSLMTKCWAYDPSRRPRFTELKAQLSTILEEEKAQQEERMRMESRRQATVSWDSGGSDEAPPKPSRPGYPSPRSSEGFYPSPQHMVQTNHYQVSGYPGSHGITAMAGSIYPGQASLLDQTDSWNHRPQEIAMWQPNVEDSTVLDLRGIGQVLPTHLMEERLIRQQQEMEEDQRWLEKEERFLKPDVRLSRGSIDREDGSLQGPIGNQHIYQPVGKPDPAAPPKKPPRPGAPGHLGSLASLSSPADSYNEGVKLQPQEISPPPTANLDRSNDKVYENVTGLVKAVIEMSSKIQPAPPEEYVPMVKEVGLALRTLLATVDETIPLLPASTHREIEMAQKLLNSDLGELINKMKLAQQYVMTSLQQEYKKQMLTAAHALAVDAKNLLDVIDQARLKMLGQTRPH

Turning to `C=CCNC(=O)[C@@H]1[C@H]2C(=O)O[C@H](c3ccccc3)[C@H](c3ccccc3)N2[C@H](c2ccc(OCCO)cc2)[C@@]12C(=O)Nc1ccc(C#CCCO)cc12`, the composite z-score in test [1] amounted to 2.72; in test [2] it was 1.19; in test [3], 1.17; in test [4] it was 0.979; in test [5], 1.16; in test [6], 1.68. The composite z-score stood at 1.52 in test [8] and 0.687 in test [9]. Moreover, the values for the z-score in [7] and in test [10] were 0.103 and -0.947 (inactive), respectively.

Consider `C=CCOC(=O)[C@H]1[C@@H]2C(=O)O[C@@H](c3ccccc3)[C@@H](c3ccccc3)N2[C@@H](c2ccc(OCCOC(=O)[C@@H]3C[C@@H]4C(=O)N[C@@H](CCCCN(C)C)C(=O)N4[C@@H]3c3ccc(O)cc3)cc2)[C@]12C(=O)Nc1ccc(I)cc12`, for which the composite z-score in [1] amounted to 2.26; in test [2], 1.22; in [3], 0.565; in [4], 0.733; in test [5], 1.16; in test [6], 1.57. The composite z-score in test [8] was 1.54; in [9] it was 0.81. Moreover, the z-score in test [7] was -1.63; in test [10], -4.39 (inactive).

As to `COCCCNC(=O)C1N=C(c2ccc(OCCCO)cc2)N(c2ccccc2)O1` (stereo not given), the composite z-score was determined as 1.38 in test [1]; 1.03 in test [2]; 0.234 in [3]; 0.95 in test [4]; 1.11 in test [5]; 0.555 in [6]. The figures for the composite z-score in test [8] and in test [9] were 0.517 and 0.569, respectively. The z-score in [7] is 0.735; in [10] it was -10.5 (active).

For the compound `[N-]=[N+]=NCc1ccccc1C[C@]1(C(=O)NCC(O)CO)N=C(c2ccc(OCCCO)cc2)O[C@H]1c1ccccc1` (stereo not given in full), the composite z-score was 0.375 in [1]; -0.116 in [2]; -0.294 in [3]; -0.231 in test [4]; 0.263 in [5]; -0.476 in [6]. For the same compound, the figures for the composite z-score in test [8] and in test [9] were -1.5 and 0.228, respectively. In addition, the z-score is -0.077 in test [7] and -0.263 (inactive) in [10].

Turning to `COCCOC(=O)N1C(=O)[C@@]2(c3cc(C#Cc4ccc(OC)cc4)ccc31)[C@H](C(=O)N1CCCCCCC1)[C@H]1C(=O)O[C@H](c3ccccc3)[C@H](c3ccccc3)N1[C@@H]2c1ccc(OCCO)cc1`, the composite z-score in test [1] was determined as 0.885; in test [2] it was 0.94; in test [3], 0.409; in test [4], 0.905; in test [5], 1.58; in [6] it was 2.1. Moreover, the composite z-score in test [8] stood at 1.36; in test [9], 1.32. For the same compound, the z-score in [7] was -0.951; in test [10], -2.56 (inactive).

Regarding `COc1ccc(C(O)C2C=CC3C(=O)N(c4ccccc4)C(=O)C3N2Nc2ccc(C(C)C)cc2)cc1OCc1ccccc1` (stereo not given), the composite z-score in test [1] is 0.893; in test [2] it was 1.17; in test [3], -0.149; in test [4] it was 0.973; in test [5] it was 1.22; in test [6] it was 0.254. The composite z-score worked out at 0.094 in [8] and 1.22 in test [9]. In addition, the z-score in [7] is -0.182; in [10], -1.96 (inactive).

Take `Cc1ccc(C(C)CC(O)C2C=CC3C(=O)N(C)C(=O)C3N2NC(=O)OC(C)(C)C)o1` (stereo not given): the composite z-score in test [1] was 1.65; in test [2] it was 1.01; in test [3], 0.759; in test [4] it was 0.314; in [5], 0.997; in test [6], 0.48. Besides, the composite z-score in test [8] amounted to 0.444; in [9], 0.563. In addition, the z-score is -0.475 in test [7] and -1.3 (inactive) in test [10].

Turning to `CN(C)CCCNC(=O)[C@@]1(C)c2ccccc2C(=O)N(Cc2cc(F)cc(C(F)(F)F)c2)[C@H]1c1ccc(CO)cc1`, the composite z-score was -0.731 in test [1]; -0.358 in [2]; 0.63 in test [3]; -0.0121 in test [4]; -0.673 in test [5]; -0.67 in test [6]. Also, the composite z-score was -0.91 in [8] and 0.397 in [9]. Also, the z-score in test [7] was -0.202; in [10], -0.0378 (inactive).

Take `CCC(CC)C(O)C1C=CC2C(=O)N(C)C(=O)C2N1Nc1ccccc1` (stereo not given): the composite z-score is 1.02 in test [1]; 1.08 in [2]; 0.43 in test [3]; 0.964 in test [4]; 0.895 in test [5]; -0.194 in test [6]. Further, the results for the composite z-score in test [8] and in test [9] were 0.434 and 1.1, respectively. Moreover, the z-score is -0.513 in test [7] and -0.445 (inactive) in test [10].

In the case of `CC(C)OC(=O)C=C1C[C@@H](c2ccccc2C(F)(F)F)O[C@@H](c2ccccc2C(F)(F)F)O1`, the composite z-score is 0.209 in test [1]; 0.737 in test [2]; 0.554 in test [3]; 0.183 in test [4]; -0.0154 in [5]; 0.179 in [6]. The composite z-score in [8] came out at 0.109; in [9], 0.127. The z-score in [7] is 1.81; in test [10], 0.464 (inactive).

Consider `CN1C(=O)C2C=CC(C(O)c3cc(C(F)(F)F)cc(C(F)(F)F)c3)N(N3CCCCC3)C2C1=O` (stereo not given), for which the composite z-score in [1] was 1.13; in [2], 1.03; in test [3], 0.428; in [4], 0.62; in [5], -0.165; in test [6] it was -0.397. Moreover, the values for the composite z-score in test [8] and in test [9] were -0.4 and 0.615, respectively. The z-score in test [7] was -0.0918; in [10] it was -1.48 (inactive).

`O=C1OCCC/C=C\[C@H]2OC34C=CCN(Cn5nnc6ccccc65)C(=O)[C@H]3N(CCO)C(=O)[C@@H]4C12` (stereo not given in full): the composite z-score is 0.893 in [1]; -0.318 in test [2]; -0.344 in test [3]; -1.27 in test [4]; -0.481 in test [5]; -1.36 in [6]. The composite z-score in test [8] was -0.368; in test [9] it was 0.556. In addition, the z-score was -0.438 in test [7] and 1.27 (inactive) in test [10].

For the compound `CCOC(=O)C[C@H]1[C@H](OC(=O)Cc2ccc3c(c2)OCO3)[C@@H](NC(=O)c2ccc(-c3ccccc3)cc2)c2cc(OCCCO)ccc2N1C(=O)Cc1ccc(OC)cc1`, the composite z-score in [1] was 0.0923; in [2], 0.516; in test [3], 0.165; in test [4], 0.872; in [5], 0.518; in [6], 0.28. Moreover, the results for the composite z-score in test [8] and in [9] were 0.475 and 0.415, respectively. Further, the z-score is 1.24 in test [7] and -1.11 (inactive) in test [10].

Take `[N-]=[N+]=NCc1ccccc1[C@@H]1OC(c2ccc(OCCCO)cc2)=N[C@]1(CCS(=O)(=O)c1ccccc1)C(=O)NCc1ccccc1`: the composite z-score was 1.82 in test [1]; 1.21 in test [2]; 0.878 in test [3]; 0.964 in [4]; 1.47 in [5]; 1.37 in [6]. Moreover, the composite z-score in test [8] was determined as 1.49; in [9], 1.27. Further, the values for the z-score in test [7] and in [10] were -0.338 and -0.375 (inactive), respectively.

With `CCCCc1cn(C[C@H](Cc2ccccc2)NC(=O)N[C@H](CO)CCc2oc(C(C)=O)c(C(=O)OC)c2C(=O)OC)nn1`, the composite z-score was determined as 0.97 in test [1]; 1.2 in [2]; 0.54 in [3]; 0.921 in test [4]; 1.18 in test [5]; 0.866 in test [6]. The results for the composite z-score in test [8] and in test [9] were 1.16 and 0.445, respectively. Also, the z-score was -0.419 in test [7] and 1.29 (inactive) in [10].

Turning to `COc1ccc([Si](C)(C)[C@H]2[C@H](CC(=O)N3CCC[C@H]3CO)O[C@@]3(C(=O)N(Cc4cccc(N5C(=O)c6cccc7cccc5c67)c4)c4ccccc43)[C@@H]2C)cc1`, the composite z-score was determined as 0.874 in test [1]; 0.614 in [2]; 0.209 in test [3]; 0.94 in [4]; 1.17 in [5]; 0.7 in [6]. Further, the composite z-score in [8] amounted to 1.52; in [9] it was 0.571. In addition, the z-score is 1.57 in test [7] and -0.75 (inactive) in [10].
